In PubChem BioAssay AID1159580 (chemical genetic matrix, 2015):
Hit rate of the full screen: of about 5,500 compounds, about 2,000 (36%) were called active. Not shown: some 18% with an inconclusive outcome. Rule as the data show it: active = normalized growth mostly below about 0.91 (no sharp cut-off); inconclusive = no clear call, values can overlap the other calls; inactive = mostly above about 0.92. This is one part of the list.

Assay: chemical genetic growth profiling, strain panel (AID 1159580);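 also: tested at 20 µM; growth read once vehicle control cultures reached saturation at 30 °C; 1 = growth at the plate median or of vehicle wells; lower values mean less growth of the strain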
Settings: growth OD

Measured: normalized growth

Nc1ccc(S(=O)(=O)Nc2ccccn2)cc1
inactive: S. cerevisiae deletion strains, locus YKL009W, strain mrt4, active compounds read low 0.993 | S. cerevisiae deletion strains, locus YKL068W, active compounds read low 0.991 | S. cerevisiae deletion strains, locus YKL085W, strain MDH1 (second series), active compounds read low 0.982 | S. cerevisiae deletion strains, locus YKL085W, strain MDH1, active compounds read low 0.982 | S. cerevisiae deletion strains, locus YKL160W, strain elf1, active compounds read low 1.02 | S. cerevisiae deletion strains, locus YKL190W, strain CNB1, active compounds read low 1.01 | S. cerevisiae deletion strains, locus YKR001C, strain vps1, active compounds read low 0.995 | S. cerevisiae deletion strains, locus YKR026C, strain gcn3, active compounds read low 1.02 | S. cerevisiae deletion strains, locus YKR091W, strain srl3, active compounds read low 1.01 | S. cerevisiae deletion strains, locus YLL001W, strain dnm1, active compounds read low 1.03 | S. cerevisiae deletion strains, locus YLL026W, active compounds read low 1.02 | S. cerevisiae deletion strains, locus YLL041C, strain sdh2, active compounds read low 1.01 | S. cerevisiae deletion strains, locus YLR027C, strain aat2, active compounds read low 1.01 | S. cerevisiae deletion strains, locus YLR039C, strain RIC1, active compounds read low 1.03 | S. cerevisiae deletion strains, locus YLR058C, strain SHM2, active compounds read low 1.01 | S. cerevisiae deletion strains, locus YLR102C, strain apc9, active compounds read low 0.993 | S. cerevisiae deletion strains, locus YLR113W, strain HOG1, active compounds read low 0.976 | S. cerevisiae deletion strains, locus YLR221C, strain rsa3, active compounds read low 0.993 | S. cerevisiae deletion strains, locus YLR258W, strain gsy2, active compounds read low 1 | S. cerevisiae deletion strains, locus YLR262C, strain YPT6 (second series), active compounds read low 1.03 | S. cerevisiae deletion strains, locus YLR262C, strain YPT6, active compounds read low 1.04 | S. cerevisiae deletion strains, locus YLR268W, strain sec22, active compounds read low 0.944 | S. cerevisiae deletion strains, locus YLR320W, strain mms22, active compounds read low 0.985 | S. cerevisiae deletion strains, locus YLR330W, strain CHS5, active compounds read low 1 | S. cerevisiae deletion strains, locus YLR342W, strain FKS1 (second series), active compounds read low 0.985 | S. cerevisiae deletion strains, locus YLR342W, strain FKS1, active compounds read low 1.01 | S. cerevisiae deletion strains, locus YLR357W, strain rsc2, active compounds read low 0.996 | S. cerevisiae deletion strains, locus YLR370C, strain arc18, active compounds read low 1.01 | S. cerevisiae deletion strains, locus YLR371W, strain rom2, active compounds read low 0.99 | S. cerevisiae deletion strains, locus YLR384C, strain iki3, active compounds read low 1.01 | S. cerevisiae deletion strains, locus YLR418C, strain cdc73, active compounds read low 0.985 | S. cerevisiae deletion strains, locus YML016C, strain PPZ1, active compounds read low 1.01 | S. cerevisiae deletion strains, locus YML032C, strain rad52, active compounds read low 0.97 | S. cerevisiae deletion strains, locus YML120C, strain ndi1, active compounds read low 1.01 | S. cerevisiae deletion strains, locus YML124C, strain tub3, active compounds read low 1 | S. cerevisiae deletion strains, locus YMR058W, strain fet3, active compounds read low 1.03 | S. cerevisiae deletion strains, locus YMR078C, strain ctf18, active compounds read low 0.989 | S. cerevisiae deletion strains, locus YMR125W, strain sto1, active compounds read low 1.01 | S. cerevisiae deletion strains, locus YMR129W, active compounds read low 1.01 | S. cerevisiae deletion strains, locus YMR205C, strain PFK2, active compounds read low 1.01 | S. cerevisiae deletion strains, locus YMR223W, strain ubp8, active compounds read low 1.01 | S. cerevisiae deletion strains, locus YMR231W, strain pep5, active compounds read low 1.01 | S. cerevisiae deletion strains, locus YMR263W, strain SAP30, active compounds read low 1.01 | S. cerevisiae deletion strains, locus YMR307W, strain GAS1, active compounds read low 1.02 | S. cerevisiae deletion strains, locus YNL067W, strain RPL9B, active compounds read low 1.01 | S. cerevisiae deletion strains, locus YNL071W, strain lat1, active compounds read low 0.998 | S. cerevisiae deletion strains, locus YNL128W, strain TEP1, active compounds read low 1.01 | S. cerevisiae deletion strains, locus YNL153C, strain GIM3, active compounds read low 1.01 | S. cerevisiae deletion strains, locus YNL183C, strain NPR1, active compounds read low 0.945 | S. cerevisiae deletion strains, locus YNL209W, strain ssb2, active compounds read low 1.01 | S. cerevisiae deletion strains, locus YNL233W, strain BNI4, active compounds read low 1 | S. cerevisiae deletion strains, locus YNL248C, strain rpa49, active compounds read low 0.985 | S. cerevisiae deletion strains, locus YNL250W, strain rad50, active compounds read low 0.988 | S. cerevisiae deletion strains, locus YNL271C, strain bni1, active compounds read low 0.998 | S. cerevisiae deletion strains, locus YNL298W, strain CLA4, active compounds read low 0.988 | S. cerevisiae deletion strains, locus YNL307C, strain MCK1, active compounds read low 0.997 | S. cerevisiae deletion strains, locus YNL322C, strain KRE1 (second series), active compounds read low 1.01 | S. cerevisiae deletion strains, locus YNL322C, strain KRE1, active compounds read low 1 | S. cerevisiae deletion strains, locus YNR049C, strain mso1, active compounds read low 1.02 | S. cerevisiae deletion strains, locus YNR052C, strain pop2, active compounds read low 0.991 | S. cerevisiae deletion strains, locus YOL006C, strain TOP1, active compounds read low 1.05 | S. cerevisiae deletion strains, locus YOL012C, strain htz1 0.921 | S. cerevisiae deletion strains, locus YOL147C, strain pex11, active compounds read low 1 | S. cerevisiae deletion strains, locus YOR001W, strain rrp6, active compounds read low 1.02 | S. cerevisiae deletion strains, locus YOR061W, strain CKA2, active compounds read low 1.01 | S. cerevisiae deletion strains, locus YOR069W, strain VPS5, active compounds read low 1.01 | S. cerevisiae deletion strains, locus YOR070C, strain gyp1, active compounds read low 1 | S. cerevisiae deletion strains, locus YOR080W, strain dia2, active compounds read low 1.02 | S. cerevisiae deletion strains, locus YOR083W, strain WHI5, active compounds read low 0.991 | S. cerevisiae deletion strains, locus YOR106W, strain vam3, active compounds read low 1.04 | S. cerevisiae deletion strains, locus YOR136W, strain idh2, active compounds read low 0.992 | S. cerevisiae deletion strains, locus YOR144C, strain elg1, active compounds read low 0.989 | S. cerevisiae deletion strains, locus YOR184W, strain ser1, active compounds read low 0.993 | S. cerevisiae deletion strains, locus YOR231W, strain MKK1, active compounds read low 0.986 | S. cerevisiae deletion strains, locus YOR265W, strain rbl2, active compounds read low 1.01 | S. cerevisiae deletion strains, locus YOR270C, strain vph1, active compounds read low 1.01 | S. cerevisiae deletion strains, locus YOR290C, strain snf2, active compounds read low 0.997 | S. cerevisiae deletion strains, locus YOR316C, strain cot1, active compounds read low 0.994 | S. cerevisiae deletion strains, locus YPL051W, strain arl3, active compounds read low 1.01 | S. cerevisiae deletion strains, locus YPL078C, strain atp4, active compounds read low 1.02 | S. cerevisiae deletion strains, locus YPL106C, strain sse1, active compounds read low 0.975 | S. cerevisiae deletion strains, locus YPL240C, strain hsp82, active compounds read low 1.02 | S. cerevisiae deletion strains, locus YPL256C, strain CLN2, active compounds read low 0.968 | S. cerevisiae deletion strains, locus YPR119W, strain clb2, active compounds read low 0.975 | S. cerevisiae deletion strains, locus YPR141C, strain kar3, active compounds read low 0.99 | S. cerevisiae deletion strains, locus YPR163C, strain tif3, active compounds read low 0.993 | S. cerevisiae deletion strains, locus YPR167C, strain met16, active compounds read low 0.986 | S. cerevisiae deletion strains, strain wtn01, active compounds read low 0.998 | S. cerevisiae strains, strain wild type, active compounds read low 1.01
